From the supplement of paper PMC7366291
Counter-ions that a name gives are not always drawn. ± gives the standard deviation or the standard deviation of the averaged measurements.

How the values were obtained:
Details in all cases: 25 µM; exposure: 24-48 hpf
[1] = test system: Danio rerio Tg(wt1b:EGFP) embryo, pronephros; experiment: glomerular separation, fold change vs DMSO control; higher = glomeruli further apart (abnormal)
Procedure, shortened: (§1)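 From 24 to 48 hpf, at 28.5°C, dechorionated Tg(wt1b:EGFP) zebrafish embryos sat in HEPES-buffered E3 with 0.003% PTU carrying 25 μM compound and 0.5% DMSO. Their pronephroi were imaged dorsally in 96-well plates filled with agarose, using 470 nm light and 10 z-slices. A Fiji macro measured distances and angles between 16 reference points that were set manually on maximum projections, and any value more than 2 SD from its feature mean was excluded. Features are expressed as fold change relative to the mean of DMSO-treated embryos imaged on the same day.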

[2] = test system: Danio rerio Tg(wt1b:EGFP) embryo, pronephros; experiment: glomerular width (mean of left and right), fold change vs DMSO control; higher = wider glomerulus
Procedure, shortened: as §1

[3] = test system: Danio rerio Tg(wt1b:EGFP) embryo, pronephros; experiment: fraction of imaged embryos annotated as normal kidney; higher = less nephrotoxic; extreme values may be limits of the assay
Procedure, shortened: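 Tricaine-anaesthetised Tg(wt1b:EGFP) zebrafish larvae were oriented dorsally in agarose-filled 96-well plates, and their pronephroi were recorded by widefield fluorescence at 470 nm in 10 z-slices. Before this, the dechorionated embryos had been exposed in 12-well plates to 25 μM compound in 0.5% DMSO and 5 mM HEPES-buffered E3 with 0.003% PTU, from 24 to 48 hpf at 28.5°C. Maximum projections were annotated manually for each embryo, and the read-out is the fraction per treatment classed as normal kidney.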

[4] = test system: Danio rerio Tg(wt1b:EGFP) embryo, pronephros; experiment: pronephric angle neck segment to proximal convoluted tubule (mean of left and right), fold change vs DMSO control; higher = larger pronephric angle
Procedure, shortened: as §1

SMILES: CC(C)c1nc(CN(C)C(=O)N[C@H](C(=O)N[C@@H](Cc2ccccc2)C[C@H](O)[C@H](Cc2ccccc2)NC(=O)OCc2cncs2)C(C)C)cs1 [Ritonavir]
- glomerular separation [1]: 1.18 ± 0.61
- glomerular width [2]: 0.961 ± 0.094
- fraction of imaged embryos annotated as normal kidney [3]: 1
- pronephric angle neck segment [4]: 1.02 ± 0.033

SMILES: N=C(N)NCC1COC2(CCCCC2)O1 (centres undefined) [Guanadrel sulfate]
- glomerular separation [1]: 0.935 ± 0.45
- glomerular width [2]: 1.02 ± 0.071
- fraction of imaged embryos annotated as normal kidney [3]: 0.75
- pronephric angle neck segment [4]: 0.992 ± 0.012

SMILES: Nc1nc(F)nc2c1ncn2[C@@H]1O[C@H](CO)[C@@H](O)[C@@H]1O [Fludarabine]
- glomerular separation [1]: 0.97 ± 0.29
- glomerular width [2]: 0.997 ± 0.061
- fraction of imaged embryos annotated as normal kidney [3]: 1
- pronephric angle neck segment [4]: 0.975 ± 0.025

SMILES: CCOC(=O)[C@H](CCc1ccccc1)N[C@@H](C)C(=O)N1[C@H](C(=O)O)C[C@@H]2CCC[C@@H]21 [Ramipril]
- glomerular separation [1]: 0.977 ± 0.26
- glomerular width [2]: 0.8501 ± 0.0032
- fraction of imaged embryos annotated as normal kidney [3]: 1
- pronephric angle neck segment [4]: 1.037 ± 0.0046

SMILES: NCCCC(O)(P(=O)(O)O)P(=O)(O)O [Alendronate sodium]
- glomerular separation [1]: 0.796 ± 0.25
- glomerular width [2]: 0.984 ± 0.03
- fraction of imaged embryos annotated as normal kidney [3]: 0.833
- pronephric angle neck segment [4]: 1 ± 0.041

SMILES: CN(C(=O)C(Cl)Cl)c1ccc(OC(=O)c2ccco2)cc1 [Diloxanide furoate]
- glomerular separation [1]: 2.17 ± 1
- glomerular width [2]: 0.777 ± 0.037
- fraction of imaged embryos annotated as normal kidney [3]: 0.25
- pronephric angle neck segment [4]: 1.25 ± 0.081

SMILES: NC[C@H]1O[C@H](O[C@H]2[C@H](O[C@@H]3O[C@H](CO)[C@@H](O)[C@H]3O)[C@@H](O)[C@H](N)C[C@@H]2N)[C@H](N)[C@@H](O)[C@@H]1O [Ribostamycin sulfate salt]
- glomerular separation [1]: 0.722 ± 0.22
- glomerular width [2]: 1.08 ± 0.019
- fraction of imaged embryos annotated as normal kidney [3]: 0.833
- pronephric angle neck segment [4]: 1.06 ± 0.061

SMILES: CC(=O)OCC(=O)[C@@]1(O)CC[C@H]2[C@@H]3CCC4=CC(=O)CC[C@]4(C)[C@H]3[C@@H](O)C[C@@]21C [Cortisol acetate]
- glomerular separation [1]: 1.43 ± 0.59
- glomerular width [2]: 1.29 ± 0.049
- fraction of imaged embryos annotated as normal kidney [3]: 0.25
- pronephric angle neck segment [4]: 1.01 ± 0.031

SMILES: CC1=Nc2ccc(Cl)cc2S(=O)(=O)N1 [Diazoxide]
- glomerular separation [1]: 0.743 ± 0.26
- glomerular width [2]: 1.03 ± 0.029
- fraction of imaged embryos annotated as normal kidney [3]: 0.833
- pronephric angle neck segment [4]: 0.942 ± 0.035

SMILES: CC1(C)O[C@@H]2C[C@H]3[C@@H]4CCC5=CC(=O)CC[C@]5(C)[C@@]4(F)[C@@H](O)C[C@]3(C)[C@]2(C(=O)CCl)O1 [Halcinonide]
- glomerular separation [1]: 2.01 ± 0.91
- glomerular width [2]: 1.18 ± 0.014
- fraction of imaged embryos annotated as normal kidney [3]: 0.333
- pronephric angle neck segment [4]: 1.14 ± 0.043

SMILES: CN(C)CCC[C@@]1(c2ccc(F)cc2)OCc2cc(C#N)ccc21 [Escitalopram oxalate]
- glomerular separation [1]: 1.13 ± 0.38
- glomerular width [2]: 0.9778 ± 0.0032
- fraction of imaged embryos annotated as normal kidney [3]: 0.833
- pronephric angle neck segment [4]: 0.941 ± 0.024
